# Publication PMC11062922 (Nature Chemical Biology, 2023)
# Read-outs that look alike come from different tables or passages of the source.
# How the values were obtained:
# Parameters in all cases: species or system human, MV4-11 + K-562 + COLO205 + SK-N-BE2 + OVCAR-8
# [1] = tested on: CSNK1A1; settings: read-out: apparent Kd, compound concentrations: 100 nM and 1000 nM (sheet 'Samples'), n = 1
# [2] = tested on: MYLK3; settings: read-out: apparent Kd; compound concentrations: 100 nM and 1000 nM (sheet 'Samples'), CATDS: 0.254967092830167; n = 1
# [3] = tested on: PKN2; settings: read-out: apparent Kd; compound concentrations: 100 nM and 1000 nM (sheet 'Samples'), CATDS: 0.232185519076441; n = 1
# [4] = tested on: TP53RK; settings: read-out: apparent Kd; compound concentrations: 100 nM and 1000 nM (sheet 'Samples'), CATDS: 0.27535936863047; n = 1
# [5] = tested on: CSNK1D; settings: read-out: apparent Kd, n = 1
# [6] = tested on: CSNK1E; settings: read-out: apparent Kd, n = 1
# [7] = tested on: MAPK14; settings: read-out: apparent Kd, n = 1
# [8] = tested on: MAPKAPK2; settings: read-out: apparent Kd, n = 1
# [9] = tested on: CLK2; settings: read-out: apparent Kd; compound concentrations: 100 nM and 1000 nM (sheet 'Samples'), CATDS: 1; n = 1
# [10] = tested on: FN3KRP; settings: read-out: apparent Kd; compound concentrations: 100 nM and 1000 nM (sheet 'Samples'), CATDS: 4.0325276132441398E-2; n = 1
# [11] = tested on: FN3K; settings: read-out: apparent Kd; compound concentrations: 100 nM and 1000 nM (sheet 'Samples'), CATDS: 3.5729467318233003E-2; n = 1
# [12] = tested on: MAPK1; settings: read-out: apparent Kd; compound concentrations: 100 nM and 1000 nM (sheet 'Samples'), CATDS: 3.8538636035205603E-2; n = 1
# [13] = tested on: MAPK8; settings: read-out: apparent Kd, compound concentrations: 100 nM and 1000 nM (sheet 'Samples'), n = 1
# [14] = tested on: MAPK9; settings: read-out: apparent Kd, compound concentrations: 100 nM and 1000 nM (sheet 'Samples'), n = 1
# [15] = tested on: NUAK2; settings: read-out: apparent Kd; compound concentrations: 100 nM and 1000 nM (sheet 'Samples'), CATDS: 3.7503176439752997E-2; n = 1
# [16] = tested on: PAK6; settings: read-out: apparent Kd; compound concentrations: 100 nM and 1000 nM (sheet 'Samples'), CATDS: 3.6851014087153897E-2; n = 1
# [17] = tested on: PDXK; settings: read-out: apparent Kd; compound concentrations: 100 nM and 1000 nM (sheet 'Samples'), CATDS: 4.2866477052702801E-2; n = 1
# [18] = tested on: PRKD1; settings: read-out: apparent Kd; compound concentrations: 100 nM and 1000 nM (sheet 'Samples'), CATDS: 5.7643815107824597E-2; n = 1
# [19] = tested on: PRKD2; settings: read-out: apparent Kd; compound concentrations: 100 nM and 1000 nM (sheet 'Samples'), CATDS: 6.6871929523774506E-2; n = 1
# [20] = tested on: PRKD3; settings: read-out: apparent Kd; compound concentrations: 100 nM and 1000 nM (sheet 'Samples'), CATDS: 6.6409082952543802E-2; n = 1
# [21] = tested on: RIPK2; settings: read-out: apparent Kd, compound concentrations: 100 nM and 1000 nM (sheet 'Samples'), n = 1
# [22] = tested on: MAPK10; settings: read-out: apparent Kd; compound concentrations: 100 nM and 1000 nM (sheet 'Samples'), CATDS: 9.1300875893450595E-2; n = 1
# [23] = tested on: MAPK11; settings: read-out: apparent Kd; compound concentrations: 100 nM and 1000 nM (sheet 'Samples'), CATDS: 7.8830615244885299E-2; n = 1
# [24] = tested on: NLK; settings: read-out: apparent Kd; compound concentrations: 100 nM and 1000 nM (sheet 'Samples'), CATDS: 7.7822094948188494E-2; n = 1
# [25] = tested on: RIPK3; settings: read-out: apparent Kd; compound concentrations: 100 nM and 1000 nM (sheet 'Samples'), CATDS: 4.8358331607940903E-2; n = 1
# [26] = compound concentrations:100 nM and 1000 nM (sheet 'Samples')
structure (smiles),measurement,setting,value
Cc1ccc(-c2cc3c(NC(=O)C4CC4)ncnc3o2)cc1 [GW819230X],potency estimated from few doses,[1]; CATDS: 0.241580521879566,2130 nM
same,potency estimated from few doses,[2],1910 nM
same,potency estimated from few doses,[3],2320 nM
same,potency estimated from few doses,[4],1650 nM
Fc1ccc(-c2ncn(C3CCNCC3)c2-c2ccnc(Oc3ccc(-c4ccccc4)cc3)n2)cc1 [SB-245391],potency estimated from few doses,[5]; [26],486 nM
same,potency estimated from few doses,[6]; [26],1840 nM
same,potency estimated from few doses,[7]; [26],424 nM
same,potency estimated from few doses,[8]; [26],116 nM
FC(F)(F)c1cccc(Nc2nccc(-c3cnn4nc(-c5ccccc5)ccc34)n2)c1 [GW819077X],potency estimated from few doses,[9],960 nM
CC(CO)Nc1cc(-c2[nH]c3cccnc3c2-c2ccc(F)cc2)ccn1.Cl (stereo not drawn) [RO3202312-001],potency estimated from few doses,"[5]; compound concentrations: 100 nM and 1000 nM (sheet 'Samples'), CATDS: 9.2931032054770199E-2",48.2 nM
same,potency estimated from few doses,"[6]; compound concentrations: 100 nM and 1000 nM (sheet 'Samples'), CATDS: 6.9907661952316402E-2",115 nM
same,potency estimated from few doses,[10],967 nM
same,potency estimated from few doses,[11],1990 nM
same,potency estimated from few doses,"[7]; compound concentrations: 100 nM and 1000 nM (sheet 'Samples'), CATDS: 0.154329578320028",12.1 nM
same,potency estimated from few doses,[12],1240 nM
same,potency estimated from few doses,[13]; CATDS: 4.79247089655142E-2,440 nM
same,potency estimated from few doses,[14]; CATDS: 0.13086781986766799,18.6 nM
same,potency estimated from few doses,"[8]; compound concentrations: 100 nM and 1000 nM (sheet 'Samples'), CATDS: 0.22131403995385401",4.81 nM
same,potency estimated from few doses,[15],1450 nM
same,potency estimated from few doses,[16],1620 nM
same,potency estimated from few doses,[17],716 nM
same,potency estimated from few doses,[18],219 nM
same,potency estimated from few doses,[19],132 nM
same,potency estimated from few doses,[20],135 nM
same,potency estimated from few doses,[21]; CATDS: 4.9490640044255602E-2,386 nM
CN1CCC(n2cnc(-c3ccc(F)cc3)c2-c2ccnc(Nc3ccccc3)n2)CC1 [SB-236687],potency estimated from few doses,[1]; CATDS: 5.98984637657098E-2,341 nM
same,potency estimated from few doses,"[5]; compound concentrations: 100 nM and 1000 nM (sheet 'Samples'), CATDS: 0.13245154437339501",30.3 nM
same,potency estimated from few doses,"[6]; compound concentrations: 100 nM and 1000 nM (sheet 'Samples'), CATDS: 9.7404692081277694E-2",66.2 nM
same,potency estimated from few doses,[22],79 nM
same,potency estimated from few doses,[23],122 nM
same,potency estimated from few doses,"[7]; compound concentrations: 100 nM and 1000 nM (sheet 'Samples'), CATDS: 0.23867511815935299",6.98 nM
same,potency estimated from few doses,[13]; CATDS: 4.9540433468536101E-2,1080 nM
same,potency estimated from few doses,[14]; CATDS: 8.0964581891509499E-2,112 nM
same,potency estimated from few doses,[24],127 nM
same,potency estimated from few doses,[21]; CATDS: 6.8515245953885195E-2,196 nM
same,potency estimated from few doses,[25],1330 nM
